Reference: the supplement of paper PMC11732987, “Enantioselective OTUD7B fragment discovery through chemoproteomics screening and high-throughput optimisation” (Communications Chemistry, 2025)

How the values were obtained:
Test in all cases: log2 ratio of Biotin-Ahx-Ub-VS probe labelling (fragment/DMSO); higher = less target engagement (more negative = stronger competition), active = hit call of the paper (q ≤ 0.05, log2 ratio ≤ -1)
Conditions in all cases: compound concentration: 200 uM; treatment time: 3 h
[1] = molecular target: USP34 (UniProt Q70CQ2)
Chain of USP34 (Q70CQ2 whole entry, the tested form may be a part): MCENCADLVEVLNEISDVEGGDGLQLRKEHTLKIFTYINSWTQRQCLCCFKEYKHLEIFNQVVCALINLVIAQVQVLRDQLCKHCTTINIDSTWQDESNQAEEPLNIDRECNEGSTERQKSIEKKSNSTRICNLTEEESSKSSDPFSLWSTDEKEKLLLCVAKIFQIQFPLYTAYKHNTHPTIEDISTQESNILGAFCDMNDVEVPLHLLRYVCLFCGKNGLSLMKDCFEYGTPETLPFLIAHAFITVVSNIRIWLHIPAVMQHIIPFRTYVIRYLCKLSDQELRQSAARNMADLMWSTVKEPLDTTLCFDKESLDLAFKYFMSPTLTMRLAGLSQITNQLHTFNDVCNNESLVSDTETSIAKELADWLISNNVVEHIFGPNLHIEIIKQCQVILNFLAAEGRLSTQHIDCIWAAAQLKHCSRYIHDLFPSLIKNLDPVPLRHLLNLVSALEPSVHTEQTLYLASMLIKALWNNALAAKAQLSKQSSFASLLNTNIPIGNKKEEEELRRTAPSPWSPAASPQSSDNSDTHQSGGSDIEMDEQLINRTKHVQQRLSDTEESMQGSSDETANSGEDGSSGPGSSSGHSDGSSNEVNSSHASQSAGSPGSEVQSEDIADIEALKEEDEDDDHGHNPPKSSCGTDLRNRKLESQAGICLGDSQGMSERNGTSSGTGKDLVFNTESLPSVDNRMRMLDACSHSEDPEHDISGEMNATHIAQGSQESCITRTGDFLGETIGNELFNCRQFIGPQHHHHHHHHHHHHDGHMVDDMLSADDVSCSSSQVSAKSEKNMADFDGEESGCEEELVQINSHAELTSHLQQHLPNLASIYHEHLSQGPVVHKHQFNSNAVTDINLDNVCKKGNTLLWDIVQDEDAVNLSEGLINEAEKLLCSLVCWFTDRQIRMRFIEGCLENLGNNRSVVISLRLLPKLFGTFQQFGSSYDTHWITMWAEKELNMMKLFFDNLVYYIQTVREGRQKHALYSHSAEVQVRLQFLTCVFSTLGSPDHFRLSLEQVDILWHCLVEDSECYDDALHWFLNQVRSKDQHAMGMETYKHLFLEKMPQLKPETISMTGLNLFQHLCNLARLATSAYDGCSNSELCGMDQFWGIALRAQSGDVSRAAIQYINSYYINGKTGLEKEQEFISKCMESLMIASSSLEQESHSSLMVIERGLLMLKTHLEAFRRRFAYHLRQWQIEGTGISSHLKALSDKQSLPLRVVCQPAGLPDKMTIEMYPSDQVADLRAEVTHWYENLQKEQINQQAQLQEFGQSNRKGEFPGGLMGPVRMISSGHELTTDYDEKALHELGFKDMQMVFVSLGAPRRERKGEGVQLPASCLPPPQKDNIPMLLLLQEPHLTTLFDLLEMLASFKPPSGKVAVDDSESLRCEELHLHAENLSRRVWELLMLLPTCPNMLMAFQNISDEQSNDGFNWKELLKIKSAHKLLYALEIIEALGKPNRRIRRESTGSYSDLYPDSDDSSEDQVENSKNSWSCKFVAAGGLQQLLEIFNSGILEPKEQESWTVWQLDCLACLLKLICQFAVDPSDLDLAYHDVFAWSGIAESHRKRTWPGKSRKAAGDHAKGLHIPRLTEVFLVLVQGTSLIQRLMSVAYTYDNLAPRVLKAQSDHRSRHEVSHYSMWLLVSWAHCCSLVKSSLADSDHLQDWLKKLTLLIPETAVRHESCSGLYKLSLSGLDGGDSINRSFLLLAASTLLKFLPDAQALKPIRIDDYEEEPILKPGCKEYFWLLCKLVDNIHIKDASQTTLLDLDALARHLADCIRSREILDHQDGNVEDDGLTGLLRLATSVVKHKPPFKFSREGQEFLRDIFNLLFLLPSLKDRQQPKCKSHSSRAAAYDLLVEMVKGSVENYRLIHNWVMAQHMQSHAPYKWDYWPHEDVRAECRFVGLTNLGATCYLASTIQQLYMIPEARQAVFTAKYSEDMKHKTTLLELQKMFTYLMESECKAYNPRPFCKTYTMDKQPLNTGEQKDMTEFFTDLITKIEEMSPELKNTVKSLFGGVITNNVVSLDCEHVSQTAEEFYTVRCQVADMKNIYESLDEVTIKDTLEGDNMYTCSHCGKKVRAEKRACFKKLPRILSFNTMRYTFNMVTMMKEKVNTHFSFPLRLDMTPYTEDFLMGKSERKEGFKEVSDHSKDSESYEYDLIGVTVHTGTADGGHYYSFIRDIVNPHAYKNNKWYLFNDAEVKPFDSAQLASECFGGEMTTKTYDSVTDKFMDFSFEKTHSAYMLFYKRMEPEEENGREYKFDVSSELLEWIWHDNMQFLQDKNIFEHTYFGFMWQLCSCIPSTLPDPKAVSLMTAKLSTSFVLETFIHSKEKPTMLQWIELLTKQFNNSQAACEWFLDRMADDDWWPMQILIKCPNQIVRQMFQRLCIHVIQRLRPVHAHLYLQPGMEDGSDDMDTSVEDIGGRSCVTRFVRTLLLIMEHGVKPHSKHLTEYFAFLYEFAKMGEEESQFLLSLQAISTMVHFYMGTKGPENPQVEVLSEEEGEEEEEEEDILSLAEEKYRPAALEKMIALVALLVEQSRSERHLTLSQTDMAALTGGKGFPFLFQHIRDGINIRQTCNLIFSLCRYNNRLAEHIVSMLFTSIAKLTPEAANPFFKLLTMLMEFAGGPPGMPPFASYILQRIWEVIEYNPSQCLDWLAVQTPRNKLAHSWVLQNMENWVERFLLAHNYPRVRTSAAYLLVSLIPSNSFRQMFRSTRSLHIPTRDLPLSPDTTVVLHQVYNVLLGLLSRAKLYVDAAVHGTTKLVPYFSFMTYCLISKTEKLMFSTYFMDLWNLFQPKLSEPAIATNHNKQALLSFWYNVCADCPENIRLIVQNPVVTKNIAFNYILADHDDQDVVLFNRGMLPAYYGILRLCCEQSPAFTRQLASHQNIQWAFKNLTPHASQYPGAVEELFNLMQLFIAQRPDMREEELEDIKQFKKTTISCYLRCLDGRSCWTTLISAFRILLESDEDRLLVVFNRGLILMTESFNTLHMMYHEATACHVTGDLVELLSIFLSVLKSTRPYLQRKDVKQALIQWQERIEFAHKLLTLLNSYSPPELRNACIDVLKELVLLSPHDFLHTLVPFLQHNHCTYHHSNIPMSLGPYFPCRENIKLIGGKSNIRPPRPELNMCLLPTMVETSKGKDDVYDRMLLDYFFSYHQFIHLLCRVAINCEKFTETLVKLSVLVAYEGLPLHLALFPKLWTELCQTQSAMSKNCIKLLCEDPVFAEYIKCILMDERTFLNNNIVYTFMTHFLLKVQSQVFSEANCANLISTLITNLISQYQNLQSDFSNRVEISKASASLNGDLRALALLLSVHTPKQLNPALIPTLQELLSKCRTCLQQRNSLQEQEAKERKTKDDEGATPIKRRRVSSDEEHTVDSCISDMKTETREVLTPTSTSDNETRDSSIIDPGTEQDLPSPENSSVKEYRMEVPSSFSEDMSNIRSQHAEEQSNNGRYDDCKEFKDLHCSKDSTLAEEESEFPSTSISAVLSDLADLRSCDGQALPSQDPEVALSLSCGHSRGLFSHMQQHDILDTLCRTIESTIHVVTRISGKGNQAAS
In short: (§1)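 HEK293T lysate, 495 µg per sample in Tris/CHAPS/IGEPAL buffer with protease inhibitors, was treated in triplicate with fragment at 200 µM or vehicle for 3 h and then with Biotin-Ahx-Ub-VS at 0.5 µM final for 1 h. Labelled DUBs were NeutrAvidin-enriched, digested with LysC and trypsin, and run by diaPASEF LC-MS/MS. Spectronaut label-free quantities were global-median-normalised, and values are average log2 fragment/vehicle ratios by unpaired t-test on proteins with ≥2 unique peptides.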

[2] = molecular target: T1, USP36 (UniProt Q9P275)
T1 sequence (whole entry): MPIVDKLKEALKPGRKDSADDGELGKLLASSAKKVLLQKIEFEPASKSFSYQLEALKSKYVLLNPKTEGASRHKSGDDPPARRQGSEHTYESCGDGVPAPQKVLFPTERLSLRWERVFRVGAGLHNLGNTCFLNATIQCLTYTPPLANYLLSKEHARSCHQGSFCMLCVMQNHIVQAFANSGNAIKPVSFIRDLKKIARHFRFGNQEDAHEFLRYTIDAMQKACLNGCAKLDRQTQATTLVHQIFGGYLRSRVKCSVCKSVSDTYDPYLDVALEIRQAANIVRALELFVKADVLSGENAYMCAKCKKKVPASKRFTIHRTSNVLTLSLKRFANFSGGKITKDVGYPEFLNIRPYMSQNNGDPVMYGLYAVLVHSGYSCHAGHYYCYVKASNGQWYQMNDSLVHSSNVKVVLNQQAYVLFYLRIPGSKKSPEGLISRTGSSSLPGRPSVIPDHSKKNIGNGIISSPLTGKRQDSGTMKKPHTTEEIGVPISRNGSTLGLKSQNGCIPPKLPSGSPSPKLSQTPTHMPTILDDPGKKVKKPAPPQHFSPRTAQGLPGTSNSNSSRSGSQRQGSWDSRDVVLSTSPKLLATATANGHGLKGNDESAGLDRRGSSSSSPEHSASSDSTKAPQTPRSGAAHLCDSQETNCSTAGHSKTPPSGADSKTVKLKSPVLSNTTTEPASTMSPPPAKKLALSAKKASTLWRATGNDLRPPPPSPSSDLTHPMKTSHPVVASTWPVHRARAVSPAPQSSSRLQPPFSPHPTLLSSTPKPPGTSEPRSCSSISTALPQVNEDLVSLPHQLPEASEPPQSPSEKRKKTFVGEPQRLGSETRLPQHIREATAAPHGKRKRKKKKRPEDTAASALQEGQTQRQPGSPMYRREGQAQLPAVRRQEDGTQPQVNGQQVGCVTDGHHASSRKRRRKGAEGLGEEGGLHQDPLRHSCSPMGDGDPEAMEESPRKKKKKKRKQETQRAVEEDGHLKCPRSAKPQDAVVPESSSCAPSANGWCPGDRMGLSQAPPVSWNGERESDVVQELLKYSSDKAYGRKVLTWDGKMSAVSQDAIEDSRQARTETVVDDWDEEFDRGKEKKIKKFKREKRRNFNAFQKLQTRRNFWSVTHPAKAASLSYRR
In short: as §1

[3] = molecular target: T2, USP38 (UniProt Q8NB14)
T2 sequence (whole entry): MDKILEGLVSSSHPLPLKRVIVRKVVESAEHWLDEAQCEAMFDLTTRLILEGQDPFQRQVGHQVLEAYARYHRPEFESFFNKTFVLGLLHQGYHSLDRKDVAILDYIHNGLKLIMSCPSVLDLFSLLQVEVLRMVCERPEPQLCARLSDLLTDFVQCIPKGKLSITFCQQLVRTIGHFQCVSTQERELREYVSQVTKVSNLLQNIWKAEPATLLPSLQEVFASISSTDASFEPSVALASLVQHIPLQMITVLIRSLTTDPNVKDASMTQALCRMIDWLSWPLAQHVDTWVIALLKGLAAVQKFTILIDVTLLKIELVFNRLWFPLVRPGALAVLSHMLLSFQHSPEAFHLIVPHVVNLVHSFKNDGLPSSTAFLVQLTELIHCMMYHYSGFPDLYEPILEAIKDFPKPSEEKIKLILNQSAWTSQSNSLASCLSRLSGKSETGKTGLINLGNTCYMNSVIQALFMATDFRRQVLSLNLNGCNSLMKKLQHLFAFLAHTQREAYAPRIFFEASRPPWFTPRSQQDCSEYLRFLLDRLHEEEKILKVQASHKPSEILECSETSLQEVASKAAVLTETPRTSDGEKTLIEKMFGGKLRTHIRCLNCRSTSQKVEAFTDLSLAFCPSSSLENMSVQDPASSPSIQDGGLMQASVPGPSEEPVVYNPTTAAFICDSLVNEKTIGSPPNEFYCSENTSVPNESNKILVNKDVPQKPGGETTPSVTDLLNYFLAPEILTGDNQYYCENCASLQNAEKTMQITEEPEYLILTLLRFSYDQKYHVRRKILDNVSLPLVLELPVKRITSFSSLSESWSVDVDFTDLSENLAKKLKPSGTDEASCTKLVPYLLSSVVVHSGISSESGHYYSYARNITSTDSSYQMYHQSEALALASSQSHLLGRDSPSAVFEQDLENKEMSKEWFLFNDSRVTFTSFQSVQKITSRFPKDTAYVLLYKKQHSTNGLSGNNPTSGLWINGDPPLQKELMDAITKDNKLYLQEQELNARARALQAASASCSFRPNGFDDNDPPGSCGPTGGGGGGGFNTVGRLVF
In short: as §1

[4] = molecular target: T3, USP39 (UniProt Q53GS9)
T3 sequence (whole entry): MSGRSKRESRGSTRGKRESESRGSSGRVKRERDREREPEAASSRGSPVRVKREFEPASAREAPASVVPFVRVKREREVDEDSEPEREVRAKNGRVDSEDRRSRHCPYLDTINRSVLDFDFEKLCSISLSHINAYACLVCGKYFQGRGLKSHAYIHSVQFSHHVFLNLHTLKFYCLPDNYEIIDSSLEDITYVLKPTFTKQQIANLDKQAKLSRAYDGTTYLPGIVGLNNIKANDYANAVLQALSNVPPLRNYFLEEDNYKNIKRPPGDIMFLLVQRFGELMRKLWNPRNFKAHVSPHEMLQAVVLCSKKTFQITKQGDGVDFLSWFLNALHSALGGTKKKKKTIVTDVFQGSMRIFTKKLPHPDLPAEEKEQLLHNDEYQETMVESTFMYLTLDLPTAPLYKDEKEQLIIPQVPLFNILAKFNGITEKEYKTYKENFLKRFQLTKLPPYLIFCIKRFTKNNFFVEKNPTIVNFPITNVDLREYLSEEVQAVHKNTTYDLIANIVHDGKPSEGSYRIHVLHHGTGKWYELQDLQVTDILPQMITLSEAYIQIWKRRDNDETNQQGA
In short: as §1

[5] = molecular target: T4, USP4 (UniProt Q13107)
T4 sequence (whole entry): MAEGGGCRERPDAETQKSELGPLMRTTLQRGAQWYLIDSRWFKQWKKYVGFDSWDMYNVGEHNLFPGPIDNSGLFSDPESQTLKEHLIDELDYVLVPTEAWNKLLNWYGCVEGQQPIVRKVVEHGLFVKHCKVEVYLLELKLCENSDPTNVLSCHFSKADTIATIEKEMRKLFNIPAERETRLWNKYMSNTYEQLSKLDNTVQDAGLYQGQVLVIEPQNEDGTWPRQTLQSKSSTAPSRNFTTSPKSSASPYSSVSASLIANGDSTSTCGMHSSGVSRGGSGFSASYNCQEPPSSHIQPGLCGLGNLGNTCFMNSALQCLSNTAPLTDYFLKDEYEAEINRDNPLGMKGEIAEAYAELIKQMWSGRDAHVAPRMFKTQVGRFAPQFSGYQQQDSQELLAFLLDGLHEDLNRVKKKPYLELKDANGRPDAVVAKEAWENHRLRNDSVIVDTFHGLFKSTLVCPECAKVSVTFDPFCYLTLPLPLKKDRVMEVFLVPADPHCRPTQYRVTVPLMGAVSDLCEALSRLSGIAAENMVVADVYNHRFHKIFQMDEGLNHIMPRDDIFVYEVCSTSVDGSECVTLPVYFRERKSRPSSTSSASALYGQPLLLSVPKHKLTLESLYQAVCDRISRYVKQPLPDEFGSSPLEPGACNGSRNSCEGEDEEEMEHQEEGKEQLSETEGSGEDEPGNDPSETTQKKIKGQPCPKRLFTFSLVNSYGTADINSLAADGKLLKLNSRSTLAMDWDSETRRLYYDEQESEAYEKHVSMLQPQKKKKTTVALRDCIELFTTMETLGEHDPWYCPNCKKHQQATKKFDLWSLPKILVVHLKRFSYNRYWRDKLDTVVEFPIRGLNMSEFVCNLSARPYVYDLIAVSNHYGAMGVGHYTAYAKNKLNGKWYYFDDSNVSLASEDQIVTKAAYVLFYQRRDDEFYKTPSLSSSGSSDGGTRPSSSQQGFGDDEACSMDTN
In short: as §1

Measured: log2 ratio of Biotin-Ahx-Ub-VS probe labelling

Cl.O=C(CCl)NCCc1ncc(F)cc1F
inactive: [1] -0.216 | [2] -0.308 | [3] -0.203 | [4] -0.202 | [5] 0.0209
